Assay results from article PMC6451091, “NextPBM: a platform to study cell-specific transcription factor binding and cooperativity”.
In all, about 3,700 sequences were measured (“z-score”: median about 4, highest 2% from about 8.4 on). The list comes from a sample in which the highest values are over-represented; it also holds similar and randomly drawn sequences.

What was measured:
PU.1 (IVT) [1] = target: PU.1 (IVT) (UniProt P17947 1-270); assay: protein-binding microarray (PBM); 20 mM HEPES pH 7.9, 100 mM NaCl, 1 mM DTT, 0.2 mg/mL BSA, 0.02% Triton X-100, 2% milk, 0.4 mg/mL salmon testes DNA; 1 h; temperature not stated; high values mean tight binding; conditions: dsDNA, one strand shown
How it was run: (§1)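 Untagged full-length PU.1 was produced by coupled human in vitro transcription/translation and incubated for 1 h on custom double-stranded DNA microarrays in HEPES pH 7.9 containing 100 mM NaCl, 2% milk and salmon testes DNA. Each array carried 20-bp genomic sites and single-nucleotide variants, with 10 probes per site (5 per orientation). Bound protein was detected with anti-PU.1 followed by a fluorescent secondary antibody. Binding values are z-scores calculated from scanned fluorescence after linear-regression normalisation.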

PU.1 (IVT) [2] = target: PU.1 (IVT) (UniProt P17947 1-270); assay: as above; conditions: dsDNA, one strand shown; remark: listed apart in the source
How it was run: as §1

Sequence	binding signal (PU.1 (IVT) [1]) [z-score]	binding signal (PU.1 (IVT) [2]) [z-score]
GCCTAGCACCAAAAAGGGAAGTGCATGCTGTGCTAGGTCTTGATTCGCTTGACGCTGCTG	6.52	–
GCCTAGCACAGCATGAGGAAGTGTCAGATGTGCTAGGTCTTGATTCGCTTGACGCTGCTG	–	4.45
GCCTAGCACTTGAAAAGGAAGTGCAACAAGTGCTAGGTCTTGATTCGCTTGACGCTGCTG	2.73	–
GCCTAGCACTGAAAGAGGAACTCTCACATGTGCTAGGTCTTGATTCGCTTGACGCTGCTG	4.89	–
GCCTAGCACAAAAAGAGGAAGTCTTTTATGTGCTAGGTCTTGATTCGCTTGACGCTGCTG	8.71	–
GCCTAGCACAAAAGAAGGAAGTGGTTTATGTGCTAGGTCTTGATTCGCTTGACGCTGCTG	–	6.15
GCCTAGCACCAAAAGAGGAAGTCATTTATGTGCTAGGTCTTGATTCGCTTGACGCTGCTG	8.11	–
GCCTAGCACAAAAAGAGGAAGTCGTTTTCGTGCTAGGTCTTGATTCGCTTGACGCTGCTG	8.57	–
GCCTAGCACAAAAAGAGGAAGAGGAATAGGTGCTAGGTCTTGATTCGCTTGACGCTGCTG	–	5.98
GCCTAGCACAAAAAGAGGAAGTGCTTTTCGTGCTAGGTCTTGATTCGCTTGACGCTGCTG	8.49	–
GCCTAGCACAAAAAGAGGAAGTGGTTGTCGTGCTAGGTCTTGATTCGCTTGACGCTGCTG	8.71	–
GCCTAGCACAAAAAGAGGAAGAGAGAAAAGTGCTAGGTCTTGATTCGCTTGACGCTGCTG	–	5.63
GCCTAGCACAACAAGAGGAAGTGGCTTTCGTGCTAGGTCTTGATTCGCTTGACGCTGCTG	5.51	–
GCCTAGCACAAAAAAAGGAAGTGGTGGTTGTGCTAGGTCTTGATTCGCTTGACGCTGCTG	6.87	–
GCCTAGCACAAAAAAAGGAAGTCAAAGTCGTGCTAGGTCTTGATTCGCTTGACGCTGCTG	6.75	–
GCCTAGCACAAAAGGAGGAAGTGGTTACAGTGCTAGGTCTTGATTCGCTTGACGCTGCTG	–	6.37
GCCTAGCACTATTTGAGGAAGTGTGAGAAGTGCTAGGTCTTGATTCGCTTGACGCTGCTG	5.91	–
GCCTAGCACTAAAGAGGGAAGTGGGAGCCGTGCTAGGTCTTGATTCGCTTGACGCTGCTG	3.74	–
GCCTAGCACGGAAAGTGGAACTGAAACTTGTGCTAGGTCTTGATTCGCTTGACGCTGCTG	–	1.93
GCCTAGCACGAAAAGAGGATGTGGATCTGGTGCTAGGTCTTGATTCGCTTGACGCTGCTG	–	3.52
GCCTAGCACAAAAACAGGAACTGGCCAGGGTGCTAGGTCTTGATTCGCTTGACGCTGCTG	–	5.89
GCCTAGCACCGAATGAGGAACTGATGCGGGTGCTAGGTCTTGATTCGCTTGACGCTGCTG	–	5.03
GCCTAGCACAATAAGAGGAAGTCAAAATAGTGCTAGGTCTTGATTCGCTTGACGCTGCTG	–	6.65
GCCTAGCACGAAATGAGGAAGTCAAATTAGTGCTAGGTCTTGATTCGCTTGACGCTGCTG	7.71	–
GCCTAGCACGAAAAGAGGAAGTCACATTAGTGCTAGGTCTTGATTCGCTTGACGCTGCTG	8.62	–

Sequence	binding signal (PU.1 (IVT) [1]) [z-score]	binding signal (PU.1 (IVT) [2]) [z-score]
GCCTAGCACGAAAAGAGGAAGTCAAAATAGTGCTAGGTCTTGATTCGCTTGACGCTGCTG	8.29	–
GCCTAGCACAAAAAAAGGAAGTGGAATTAGTGCTAGGTCTTGATTCGCTTGACGCTGCTG	6.73	–
GCCTAGCACAAAAAGAGGAAGTCAAATTAGTGCTAGGTCTTGATTCGCTTGACGCTGCTG	8.57	–
GCCTAGCACAAAAAGAGGAAGTCAAATTGGTGCTAGGTCTTGATTCGCTTGACGCTGCTG	8.3	–
GCCTAGCACGAAAAGAGGAAGTCACATTGGTGCTAGGTCTTGATTCGCTTGACGCTGCTG	8.32	–
GCCTAGCACAAAAAGAGGAAGTCAAATAAGTGCTAGGTCTTGATTCGCTTGACGCTGCTG	8.51	–
GCCTAGCACGAGAAGAGGAAGTCAAATAAGTGCTAGGTCTTGATTCGCTTGACGCTGCTG	–	5.64
GCCTAGCACGAAAAGAGGAAGTCAGATTAGTGCTAGGTCTTGATTCGCTTGACGCTGCTG	8.07	–
GCCTAGCACGAAAAGAGGAAGTCAAATTAGTGCTAGGTCTTGATTCGCTTGACGCTGCTG	8.43	–
GCCTAGCACGCTTTAGGGAACTACTGTGGGTGCTAGGTCTTGATTCGCTTGACGCTGCTG	–	3.58
GCCTAGCACCCTAAAGGGAAGTGTAAATAGTGCTAGGTCTTGATTCGCTTGACGCTGCTG	–	3.27
GCCTAGCACCAAATCAGGAACTGATGCGGGTGCTAGGTCTTGATTCGCTTGACGCTGCTG	–	3.39
GCCTAGCACTTTTATCAGGAAATGACTGGGTGCTAGGTCTTGATTCGCTTGACGCTGCTG	–	0.896
GCCTAGCACTCAGGAGGGAAGTGAAGAAAGTGCTAGGTCTTGATTCGCTTGACGCTGCTG	2.65	–
GCCTAGCACAGATTGTGGAAGTACTGTGAGTGCTAGGTCTTGATTCGCTTGACGCTGCTG	2.73	–
GCCTAGCACAGAATAGGGAAGTGAGAAATGTGCTAGGTCTTGATTCGCTTGACGCTGCTG	6.39	–
GCCTAGCACCAGAAAAGGAAGTGGGGGTGGTGCTAGGTCTTGATTCGCTTGACGCTGCTG	–	3.51
GCCTAGCACCTGGGAGGGAACTGAAACTCGTGCTAGGTCTTGATTCGCTTGACGCTGCTG	–	0.859
GCCTAGCACTGGAAGAGGAAGTGGCACTGGTGCTAGGTCTTGATTCGCTTGACGCTGCTG	–	5.78
GCCTAGCACCTTTTAAGGAAGTGCTCACTGTGCTAGGTCTTGATTCGCTTGACGCTGCTG	–	4.92
GCCTAGCACGAAAAGAGGAAGTGAGAAACGTGCTAGGTCTTGATTCGCTTGACGCTGCTG	8.29	–
GCCTAGCACGAAAAAAGGAAGTAGTATAAGTGCTAGGTCTTGATTCGCTTGACGCTGCTG	6.96	–
GCCTAGCACGAAAAGAGGAAGTTGCTTACGTGCTAGGTCTTGATTCGCTTGACGCTGCTG	9.03	–
GCCTAGCACGAAAAGAGGAAGTAGGATAAGTGCTAGGTCTTGATTCGCTTGACGCTGCTG	8.46	–
